# Experimental data taken from ChEMBL document CHEMBL3988442, “University of Dundee, Small-Polar-MMV Screening Library” (2021).
# Among all 69,000 compounds or so, about 1,000 (1.4%) showed an effect of 50% or more. The entries come from a sample that favours strong results as a whole.
# Test system: Leishmania donovani
# Assay: Leishmania intramacrophage assay
# Type: functional, organism-based
# Set-up: scale not given: in the data most compounds retested in dose-response had high values
smiles,measurement,setting,value
Cc1cccc2[nH]c(-c3cn(C4CCNCC4)nn3)nc12,Percent Effect,"30.3 µM, […]",8.553%
COc1cccc(CCn2ccnc2-c2cn(C3CCNCC3)nn2)c1,Percent Effect,"30.3 µM, […]",-3.244%
Cc1cc2nc(-c3cn(C4CCNCC4)nn3)[nH]c2cc1C,Percent Effect,"30.3 µM, […]",79.71%
Clc1ccccc1CCn1ccnc1-c1cn(C2CCNCC2)nn1,Percent Effect,"30.3 µM, […]",-11.26%
Cc1c(C)c(C)c2[nH]c(-c3cn(C4CCNCC4)nn3)nc2c1C,Percent Effect,"30.3 µM, […]",88.31%
Cc1ccc2[nH]c(-c3cn(C4CCNCC4)nn3)nc2c1C,Percent Effect,"30.3 µM, […]",79.71%
Cc1ccc(-n2ccnc2-c2cn(C3CCNCC3)nn2)c(Cl)c1,Percent Effect,"30.3 µM, […]",17.13%
OCCc1ccccc1-n1ccnc1-c1cn(C2CCNCC2)nn1,Percent Effect,"30.3 µM, […]",-17.07%
CSc1ccccc1-n1ccnc1-c1cn(C2CCNCC2)nn1,Percent Effect,"30.3 µM, […]",-6.736%
CCCc1noc(CN2CCOCC2C)n1 (stereo not drawn),Percent Effect,"30.3 µM, […]",-25.75%
COCc1noc(Cn2ncn3cccc3c2=O)n1,Percent Effect,"30.3 µM, […]",-34.29%
Cc1nccc(N[C@H]2CN(C(=O)CN3CCOCC3)C[C@@H]2C(C)C)n1,Percent Effect,"30.3 µM, […]",9.574%
CC(C)n1cnc2c1C(C(=O)N1CCOCC1)N(CC1CC1)CC2.O=C(O)C(F)(F)F (stereo not drawn),Percent Effect,"30.3 µM, […]",17.66%
O=C(NCc1ccccn1)Nc1ccc2[nH]nnc2c1,Percent Effect,"30.3 µM, […]",23.78%
Cn1ccc(CN2CCCC23CCN(Cc2ccccc2F)CC3)n1.O=C(O)C(F)(F)F.O=C(O)C(F)(F)F,Percent Effect,"30.3 µM, […]",36.62%
O=C(O)[C@@H]1CN(Cc2ccc3nsnc3c2)C[C@H]1c1cccnc1,Percent Effect,"30.3 µM, […]",23.58%
Cc1ccccc1-c1noc(CN2CCn3c(nnc3C3CC3)C2)n1,Percent Effect,"30 µM, 30.03 µM",9.47%
COc1cccc(CN2CC(O)CN(C(=O)C3CCC3)CC2=O)c1OC (stereo not drawn),Percent Effect,"30.3 µM, […]",10.32%
COc1c(C2CCCN2C(=O)c2ccoc2C)c(C)nn1C (stereo not drawn),Percent Effect,"30.3 µM, […]",0.8433%
Cc1nn(C)cc1C(=O)NCc1cc(N(C)C)nc2ccccc12,Percent Effect,"30.3 µM, […]",27.45%
Cc1nn(C)c(C)c1C(=O)NCc1cc(N(C)C)nc2ccccc12,Percent Effect,"30.3 µM, […]",50.16%
CCn1nc(C)cc1C(=O)NCc1cc(N(C)C)nc2ccccc12,Percent Effect,"30.3 µM, […]",34.59%
CCOC(=O)C1(Cc2ccc(Cl)cc2)CCN(Cc2ncc[nH]2)CC1,Percent Effect,"30.3 µM, […]",14.14%
CNc1ncc(CN(C)C(=O)c2ccccc2C2CCNC2)cn1 (stereo not drawn),Percent Effect,"30.3 µM, […]",-3.65%
COc1ncccc1CNc1snc(Cl)c1C#N,Percent Effect,"30.3 µM, […]",30.49%
Cc1ncsc1C(=O)NCc1ccnc(OCC(F)(F)F)c1,Percent Effect,30 µM,34.79%
Cc1n[nH]cc1CNCc1ccnc(OCC(F)(F)F)c1.Cl,Percent Effect,"30.3 µM, […]",28.01%
O=S(=O)(NCc1cccnc1OC1CCCC1)N1CCCCC1,Percent Effect,"30.3 µM, […]",-4.69%
CN(C)c1ncccc1CNc1snc(Cl)c1C#N,Percent Effect,"30.3 µM, […]",-27.87%
N#Cc1c(Cl)nsc1NCc1ccc(N2CCCC(C(N)=O)C2)cc1 (stereo not drawn),Percent Effect,"30.3 µM, […]",27.85%
N#Cc1c(Cl)nsc1NCc1ccnc(OCC(F)(F)F)c1,Percent Effect,"30.3 µM, […]",96.62%
N#Cc1c(Cl)nsc1NCc1cccnc1OC1CCCC1,Percent Effect,"30.3 µM, […]",98.68%
N#Cc1c(Cl)nsc1NCc1cccnc1OCC(F)(F)F,Percent Effect,"30.3 µM, […]",71.75%
N#Cc1c(Cl)nsc1NCc1ccc(N2CCSCC2)cc1,Percent Effect,"30.3 µM, […]",88.25%
CC(O)CNC(=O)NCc1cccnc1OC1CCCC1 (stereo not drawn),Percent Effect,"30 µM, 30.03 µM",16.57%
N#Cc1c(Cl)nsc1NCc1ccc(N2CCC(CO)CC2)cc1,Percent Effect,"30.3 µM, […]",13.7%
COc1ncc(-c2ccc(NC(C)=O)cc2)c(OC)n1,Percent Effect,"30.3 µM, […]",5.344%
CCOCC1CN(C(=O)C2CCOCC2)Cc2cnn(C)c21 (stereo not drawn),Percent Effect,"30.3 µM, […]",-4.533%
COCCN1C[C@@H]2[C@@H](OC)CCN(Cc3cccs3)[C@@H]2C1.O=C(O)C(F)(F)F.O=C(O)C(F)(F)F,Percent Effect,"30.3 µM, […]",25.04%
NC(=O)Cn1cc(NC(=O)N2CCSCC2)cn1,Percent Effect,30 µM,-2.179%
CCOc1ccc2nc(NC(=O)c3c(C(=O)O)cnn3C)sc2c1,Percent Effect,"30.3 µM, […]",4.578%
Cc1c(Cl)ccc2ccc(NC(CO)CO)nc12,Percent Effect,"30.3 µM, […]",6.475%
CC(NC(=O)Cn1cc(C(N)=O)c(-c2ccccc2)n1)C1CC1 (stereo not drawn),Percent Effect,"30.3 µM, […]",12.7%
CC(C)(N)C(=O)N1CCCC(C(=O)c2ccc(C(C)(C)C)cc2)C1 (stereo not drawn),Percent Effect,"30.3 µM, […]",91.24%
CC(=O)NCC(=O)N1CCCC(C(=O)c2ccc(C(C)(C)C)cc2)C1 (stereo not drawn),Percent Effect,"30.3 µM, […]",16.87%
CC(C)(C)c1ccc(C(=O)C2CCCN(C(=O)CNS(C)(=O)=O)C2)cc1 (stereo not drawn),Percent Effect,"30.3 µM, […]",1.067%
Cc1cc(COC(=O)[C@@H]2Cc3ccccc3CN2S(C)(=O)=O)no1,Percent Effect,"30.3 µM, […]",12.34%
Cc1nccc(NCc2cncc3c2CCN(CC2CCOC2)C3)n1.Cl.Cl (stereo not drawn),Percent Effect,"30.3 µM, […]",55.7%
Cc1nccc(NCc2cncc3c2CCN(CC2CC2)C3)n1.Cl.Cl,Percent Effect,"30.3 µM, […]",25.61%
Cc1nccc(NCc2cncc3c2CCN(CCN(C)C)C3)n1,Percent Effect,"30.3 µM, […]",29.74%
Cc1nc(NC2(CN3CCCCC3)CCCCC2)c2cnn(C)c2n1,Percent Effect,"30.3 µM, […]",21.44%
COCC1(Nc2nc(C)nc3c2cnn3C)CCCC1,Percent Effect,"30.3 µM, […]",32.37%
CCOC(=O)CC1(Nc2nc(C)nc3c2cnn3C)CCCCC1,Percent Effect,"30.3 µM, […]",50.84%
CCOc1ccccc1C1=CCN(C(=O)C2CCN(C)C(=O)C2)CC1 (stereo not drawn),Percent Effect,30 µM,-1.516%
O=C1CC(NCc2cccc(O)c2)CN1CCc1cccc(Cl)c1 (stereo not drawn),Percent Effect,"30.3 µM, […]",24.84%
Cc1nnc(NC(=O)C2CSCN2C(=O)C2CCCC2)s1 (stereo not drawn),Percent Effect,"30.3 µM, […]",-31.76%
O=C(O)c1cc(-c2ccn(CC3CC3)n2)n2ccccc12,Percent Effect,"30.3 µM, […]",20%
O=C(c1cc(-c2ccn(CC3CC3)n2)n2ccccc12)N1CCOCC1,Percent Effect,"30.3 µM, […]",88.37%
O=C(c1cc(-c2ccn(CC3CC3)n2)n2ccccc12)N1CCCO1,Percent Effect,"30.3 µM, […]",27.45%
O=C(c1ccc(NCc2ccco2)nc1)N1CCc2ccccc21,Percent Effect,"30.3 µM, […]",-1.41%
Fc1ccc2[nH]c3c(c2c1)CCN1C(c2ccncc2)N2CCC31CC2 (stereo not drawn),Percent Effect,"30.3 µM, […]",86.05%
Fc1ccc2[nH]c3c(c2c1)CCN1C(c2ccccn2)N2CCC31CC2 (stereo not drawn),Percent Effect,"30.3 µM, […]",22.17%
CC(=O)NC1CCCc2c1[nH]c1ccc(F)cc21 (stereo not drawn),Percent Effect,"30.3 µM, […]",4.787%
O=C(OCc1ccccc1)N1CC[C@H]2CC(CO)O[C@@H]2C1 (stereo partly drawn),Percent Effect,"30.3 µM, […]",-47.27%
CN1CCC(n2nc(Cc3cccc(Cl)c3)nc2Cn2ccnc2)CC1,Percent Effect,"30.3 µM, […]",15.54%
Cc1noc(C)c1CCCNC(=O)C1CCN(C(=O)C2CC2)CC1,Percent Effect,"30.3 µM, […]",-2.423%
CC(C)Cc1noc(C2CCCN(C(=O)CCc3cnn(C)c3)C2)n1 (stereo not drawn),Percent Effect,"30.3 µM, […]",5.747%
CCCN1CCC(NC(=O)Nc2ccc(OC)c(OC)c2)CC1,Percent Effect,"30.3 µM, […]",8.2%
CCCN1CCC(NC(=O)c2csc(C)c2-c2ccccc2)CC1,Percent Effect,"30.3 µM, […]",11.13%
CCCN1CCC(Nc2cc(-c3ccccc3)ccc2OC)CC1,Percent Effect,"30.3 µM, […]",94.4%
Cc1ccc(C2CCCN(C(=O)c3cnn(C)c3)C2)nc1 (stereo not drawn),Percent Effect,"30.3 µM, […]",-15.16%
O=C(c1cc(Cl)ccc1F)N1CCCC1Cn1cccn1 (stereo not drawn),Percent Effect,30 µM,-22.81%
COc1cc(NCc2ccncc2)c(-c2nn[nH]n2)cc1OC,Percent Effect,"30.3 µM, […]",-13.14%
COCCN1C(=O)CCC12CCN(C(=O)CNC(C)=O)CC2,Percent Effect,"30.3 µM, […]",21.99%
COc1cc(-c2cc(C3CCOC3)c(C#N)c(N)n2)ccc1O (stereo not drawn),Percent Effect,"30.3 µM, […]",14.88%
COc1ccc2c(c1)c(-c1nc(C)ncc1CN)cn2C,Percent Effect,"30.3 µM, […]",49%
COc1ccc2c(c1)c(-c1nc(N(C)C)ncc1CN)cn2C,Percent Effect,"30.3 µM, […]",97.85%
COCC(=O)NCc1cnc(C)nc1-c1cn(C)c2ccc(OC)cc12,Percent Effect,"30.3 µM, […]",7.699%
Cc1ccccc1C(C)NC(=O)CN1CCN(Cc2ccc(Br)s2)CC1 (stereo not drawn),Percent Effect,"30.3 µM, […]",-13.55%
CCn1cc(NC(=O)NCc2ccc3c(c2)OCO3)cn1,Percent Effect,30 µM,18.35%
Cc1ncsc1CN1C[C@@H]2COC[C@]2(C(=O)NC2CC(F)(F)C2)C1.O=C(O)C(F)(F)F,Percent Effect,"30.3 µM, […]",30.87%
O=C(NC1CC(F)(F)C1)[C@]12COC[C@H]1CN(Cc1ccccc1)C2.O=C(O)C(F)(F)F,Percent Effect,"30.3 µM, […]",18.84%
O=C(NC1CC(F)(F)C1)[C@]12COC[C@H]1CN(Cc1ccsc1)C2,Percent Effect,"30.3 µM, […]",55.66%
CNS(=O)(=O)c1cccc(C(C)NCc2ccc(C)c(C)c2)c1 (stereo not drawn),Percent Effect,"30.3 µM, […]",17.01%
CCOC(=O)N1CC2(CCNCC2)c2cc(Cl)ccc21.Cl,Percent Effect,"30.3 µM, […]",67.51%
Cc1ccc2c(c1)C1(CCNCC1)CN2C(=O)C(C)C,Percent Effect,"30.3 µM, […]",17.68%
Cl.Cl.O=C([C@H]1CCCN1)N1CC2(CCNCC2)c2cc(Cl)ccc21,Percent Effect,"30.3 µM, […]",35.2%
CN(C)C(=O)N1CC2(CCNCC2)c2cc(Cl)ccc21.Cl,Percent Effect,"30.3 µM, […]",-49.76%
Cl.O=C(c1ccccc1F)N1CC2(CCNCC2)c2cc(Cl)ccc21,Percent Effect,"30.3 µM, […]",46.46%
Cl.Cl.O=C([C@@H]1CSCN1)N1CC2(CCNCC2)c2cc(Cl)ccc21,Percent Effect,"30.3 µM, […]",30.82%
C[C@@H](N)C(=O)N1CC2(CCNCC2)c2cc(Cl)ccc21.Cl.Cl,Percent Effect,"30.3 µM, […]",18.29%
CC(C)C[C@H](N)C(=O)N1CC2(CCNCC2)c2cc(Cl)ccc21.Cl.Cl,Percent Effect,"30.3 µM, […]",94.41%
CCc1noc(C)c1C(=O)N(C)Cc1ncc(C)c(OC)c1C,Percent Effect,"30 µM, 30.03 µM",17.33%
CN(CCCC#N)C1CCCN(Cc2noc(C3CC3)n2)C1 (stereo not drawn),Percent Effect,"30 µM, 30.03 µM",35.66%
Cc1cccnc1CC(C)N(C)C(=O)c1cccs1 (stereo not drawn),Percent Effect,"30.3 µM, […]",22.03%
CNC(=O)c1cnc(/C=C/c2cc(OC)c(O)c(OC)c2)s1,Percent Effect,"30.3 µM, […]",3.705%
CCn1cc(NC(=O)C(C)n2ncc(Cl)c2C)c(C(=O)NCC(C)C)n1 (stereo not drawn),Percent Effect,"30.3 µM, […]",23.51%
CC(Oc1ccc2c(c1)OCO2)C(=O)N1CCC(N2CCCC2)CC1 (stereo not drawn),Percent Effect,"30.3 µM, […]",30.73%
CCN(Cc1nonc1C)C(=O)c1ccc(Br)o1,Percent Effect,"30.3 µM, […]",25.68%
O=C(O)C(F)(F)F.O=C1[C@H]2CN(CC3CCOCC3)C[C@H]2CN1Cc1cccc(F)c1,Percent Effect,"30.3 µM, […]",2.876%
CN1CCC2(CCCN(c3nccc(C(F)(F)F)n3)C2)CC1.O=C(O)C(F)(F)F,Percent Effect,"30.3 µM, […]",21.14%
O=C(O)C(F)(F)F.O=C(O)C(F)(F)F.c1cnc(N2CCCC3(CCN(c4ncccn4)C3)C2)nc1 (stereo not drawn),Percent Effect,"30.3 µM, […]",12.64%
CC(C)N1CCC2(CCCN(c3nccc(C(F)(F)F)n3)C2)CC1.O=C(O)C(F)(F)F,Percent Effect,"30.3 µM, […]",54.65%
